Measured values published in PubChem BioAssay AID1159580 (chemical genetic matrix, 2015).
“And” between values parts separate entries of the source, which are not always exact repeats. Equal entries are not always repeated. The whole screen tested about 5,500 compounds, of which about 2,000 (36%) were called active. About 18% were inconclusive and are not listed. No stated cut-off is given here; in the data, active means normalized growth mostly below about 0.91 (no sharp cut-off); inconclusive means no clear call, values can overlap the other calls; inactive means mostly above about 0.92. Some of the results follow.

Test: chemical genetic growth profiling, strain panel (AID 1159580);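 further: tested at 20 µM; growth read once vehicle control cultures reached saturation at 30 °C; 1 = growth at the plate median or of vehicle wells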
Conditions: S. cerevisiae deletion strains, growth OD

Measured: normalized growth

C=C1C[C@]23C[C@@]1(O)CC[C@H]2[C@@]12C=C[C@H](O)[C@@](C)(C(=O)O1)[C@H]2[C@@H]3C(=O)O
inactive: locus YAL013W, strain DEP1, stronger effect = lower value 0.998 | locus YAL021C, strain ccr4, stronger effect = lower value 0.976 | locus YAL026C, strain drs2, stronger effect = lower value 1.04 | locus YAL030W, strain snc1, stronger effect = lower value 1.03 | locus YBL061C, strain skt5, stronger effect = lower value 1.02 | locus YBR009C, strain hhf1, stronger effect = lower value 1.02 | locus YBR021W, strain FUR4, stronger effect = lower value 1.01 | locus YBR023C, strain chs3, stronger effect = lower value 1.02 | locus YBR171W, strain sec66, stronger effect = lower value 1.03 | locus YBR229C, strain ROT2, stronger effect = lower value 0.956 | locus YBR231C, strain swc5, stronger effect = lower value 1.03 | locus YBR279W, strain paf1, stronger effect = lower value 1.02 | locus YCL011C, strain gbp2, stronger effect = lower value 1.03 | locus YCL016C, strain dcc1, stronger effect = lower value 0.997 | locus YCL029C, strain bik1, stronger effect = lower value 0.984 | locus YCL069W, strain vba3, stronger effect = lower value 1.03 | locus YCR088W, strain abp1, stronger effect = lower value 1.02 | locus YDL005C, strain med2, stronger effect = lower value 1.03 | locus YDL035C, strain GPR1, stronger effect = lower value 0.982 | locus YDL040C, strain nat1, stronger effect = lower value 1.03 | locus YDL074C, strain BRE1, stronger effect = lower value 1.02 | locus YDL101C, strain DUN1, stronger effect = lower value 0.999 | locus YDL134C, strain PPH21, stronger effect = lower value 1.03 | locus YDL185W, strain tfp1, stronger effect = lower value 0.978 | locus YDL192W, strain arf1, stronger effect = lower value 0.986 | locus YDR001C, strain nth1, stronger effect = lower value 1.03 | locus YDR069C, strain doa4, stronger effect = lower value 1.03 | locus YDR101C, strain arx1, stronger effect = lower value 0.967 | locus YDR137W, strain rgp1, stronger effect = lower value 1.03 | locus YDR150W, strain NUM1, stronger effect = lower value 0.996 | locus YDR159W, strain sac3, stronger effect = lower value 1.04 | locus YDR162C, strain NBP2, stronger effect = lower value 0.976 | locus YDR195W, strain ref2 1 | locus YDR297W, strain sur2, stronger effect = lower value 1.02 | locus YDR318W, strain mcm21, stronger effect = lower value 0.984 | locus YDR334W, strain swr1, stronger effect = lower value 1.02 | locus YDR335W, strain msn5, stronger effect = lower value 1.02 | locus YDR388W, stronger effect = lower value 0.998 | locus YDR392W, strain spt3, stronger effect = lower value 0.885 | locus YDR502C, strain sam2, stronger effect = lower value 1.03 | locus YEL003W, strain gim4, stronger effect = lower value 1.02 | locus YEL037C, strain rad23, stronger effect = lower value 1.02 | locus YEL061C, strain CIN8 (second series), stronger effect = lower value 1.02 | locus YEL061C, strain CIN8, stronger effect = lower value 1 | locus YER015W, strain faa2, stronger effect = lower value 1.02 | locus YER016W, strain bim1, stronger effect = lower value 1.03 | locus YER110C, stronger effect = lower value 0.98 | locus YER111C, strain swi4, stronger effect = lower value 1 | locus YER155C, strain BEM2 (second series), stronger effect = lower value 1 | locus YER155C, strain BEM2, stronger effect = lower value 0.991 | locus YER167W, strain BCK2, stronger effect = lower value 0.989 | locus YFR010W, strain ubp6, stronger effect = lower value 1.03 | locus YGL078C, strain dbp3, stronger effect = lower value 1.02 | locus YGL086W, strain mad1, stronger effect = lower value 1.01 | locus YGL167C, strain pmr1, stronger effect = lower value 1.03 | locus YGL173C, strain kem1, stronger effect = lower value 1.05 | locus YGL227W, strain vid30, stronger effect = lower value 1.02 | locus YGL240W, strain doc1, stronger effect = lower value 1.02 | locus YGL248W, strain PDE1, stronger effect = lower value 1.01 | locus YGL253W, strain hxk2, stronger effect = lower value 1.05 | locus YGR135W, strain pre9, stronger effect = lower value 1.07 | locus YGR252W, strain gcn5, stronger effect = lower value 1.05 | locus YHR013C, strain ard1, stronger effect = lower value 1.02 | locus YHR027C, strain rpn1, stronger effect = lower value 1.03 | locus YHR030C, strain SLT2, stronger effect = lower value 0.996 and 1 | locus YHR079C, strain IRE1 (second series), stronger effect = lower value 0.998 | locus YHR079C, strain IRE1, stronger effect = lower value 0.998 | locus YHR094C, strain hxt1, stronger effect = lower value 0.991 | locus YHR129C, strain ARP1, stronger effect = lower value 0.998 | locus YHR142W, strain chs7, stronger effect = lower value 1.04 | locus YHR200W, strain rpn10, stronger effect = lower value 1.01 | locus YIL066C, strain RNR3, stronger effect = lower value 0.98 | locus YIL073C, strain SPO22, stronger effect = lower value 1.07 | locus YIL125W, strain kgd1, stronger effect = lower value 1 | locus YIR030C, strain dcg1, stronger effect = lower value 0.994 | locus YJL092W, strain hpr5, stronger effect = lower value 1.02 | locus YJL095W, strain BCK1 (second series), stronger effect = lower value 1.02 | locus YJL095W, strain BCK1, stronger effect = lower value 1.06 and 1.01 | locus YJL115W, strain asf1, stronger effect = lower value 1.02 | locus YJL129C, strain trk1, stronger effect = lower value 1.04 | locus YJL134W, strain LCB3, stronger effect = lower value 0.99 | locus YJL154C, strain vps35, stronger effect = lower value 1.03 | locus YJL164C, strain tpk1, stronger effect = lower value 1.01 | locus YJL166W, strain qcr8, stronger effect = lower value 1.03 | locus YJL168C, strain set2, stronger effect = lower value 1.01 | locus YJL187C, strain SWE1 (second series), stronger effect = lower value 1.01 | locus YJL187C, strain SWE1, stronger effect = lower value 1.03 | locus YJR043C, strain POL32, stronger effect = lower value 0.96 | locus YJR066W, strain TOR1, stronger effect = lower value 0.962 | locus YKL009W, strain mrt4, stronger effect = lower value 1.03 | locus YKL068W, stronger effect = lower value 1 | locus YKL085W, strain MDH1 (second series), stronger effect = lower value 0.99 | locus YKL085W, strain MDH1, stronger effect = lower value 0.99 | locus YKL160W, strain elf1, stronger effect = lower value 0.998 | locus YKR001C, strain vps1, stronger effect = lower value 1.01 | locus YKR026C, strain gcn3, stronger effect = lower value 1.02 | locus YKR091W, strain srl3, stronger effect = lower value 1.03 | locus YLL001W, strain dnm1, stronger effect = lower value 0.986 | locus YLL026W, stronger effect = lower value 1.02 | locus YLL041C, strain sdh2, stronger effect = lower value 1.02 | locus YLR027C, strain aat2, stronger effect = lower value 1.03 | locus YLR039C, strain RIC1, stronger effect = lower value 0.989 | locus YLR058C, strain SHM2, stronger effect = lower value 0.98 | locus YLR102C, strain apc9, stronger effect = lower value 0.995 | locus YLR113W, strain HOG1, stronger effect = lower value 0.998 | locus YLR221C, strain rsa3, stronger effect = lower value 1.04 | locus YLR258W, strain gsy2, stronger effect = lower value 1.02 | locus YLR262C, strain YPT6 (second series), stronger effect = lower value 1.03 | locus YLR268W, strain sec22, stronger effect = lower value 0.97 | locus YLR320W, strain mms22, stronger effect = lower value 1.05 | locus YLR342W, strain FKS1, stronger effect = lower value 1.03 | locus YLR357W, strain rsc2, stronger effect = lower value 0.994 | locus YLR370C, strain arc18, stronger effect = lower value 1.02 | locus YLR371W, strain rom2, stronger effect = lower value 0.992 | locus YLR384C, strain iki3, stronger effect = lower value 1.04 | locus YLR418C, strain cdc73, stronger effect = lower value 1.09 | locus YML016C, strain PPZ1, stronger effect = lower value 0.984 | locus YML032C, strain rad52, stronger effect = lower value 0.984 | locus YML120C, strain ndi1, stronger effect = lower value 1.01 | locus YML124C, strain tub3, stronger effect = lower value 0.984 | locus YMR058W, strain fet3, stronger effect = lower value 1.03 | locus YMR078C, strain ctf18, stronger effect = lower value 0.999 | locus YMR125W, strain sto1, stronger effect = lower value 1.01 | locus YMR129W, stronger effect = lower value 1.02 | locus YMR205C, strain PFK2, stronger effect = lower value 1.02 | locus YMR223W, strain ubp8, stronger effect = lower value 1.01 | locus YMR231W, strain pep5, stronger effect = lower value 1.01 | locus YMR263W, strain SAP30, stronger effect = lower value 0.994 | locus YMR307W, strain GAS1, stronger effect = lower value 0.969 | locus YNL067W, strain RPL9B, stronger effect = lower value 1 | locus YNL071W, strain lat1, stronger effect = lower value 1.02 | locus YNL128W, strain TEP1, stronger effect = lower value 0.976 | locus YNL153C, strain GIM3, stronger effect = lower value 1.02 | locus YNL183C, strain NPR1, stronger effect = lower value 0.958 | locus YNL209W, strain ssb2, stronger effect = lower value 1.03 | locus YNL233W, strain BNI4, stronger effect = lower value 1.04 | locus YNL248C, strain rpa49, stronger effect = lower value 1.05 | locus YNL250W, strain rad50, stronger effect = lower value 0.998 | locus YNL271C, strain bni1, stronger effect = lower value 0.982 | locus YNL298W, strain CLA4, stronger effect = lower value 0.987 | locus YNL307C, strain MCK1, stronger effect = lower value 1.01 | locus YNL322C, strain KRE1 (second series), stronger effect = lower value 1 | locus YNR049C, strain mso1, stronger effect = lower value 1.02 | locus YNR052C, strain pop2, stronger effect = lower value 1.03 | locus YOL006C, strain TOP1, stronger effect = lower value 0.967 | locus YOL012C, strain htz1 1.07 | locus YOL147C, strain pex11, stronger effect = lower value 0.99 | locus YOR001W, strain rrp6, stronger effect = lower value 1.04 | locus YOR061W, strain CKA2, stronger effect = lower value 0.962 | locus YOR069W, strain VPS5, stronger effect = lower value 0.996 | locus YOR070C, strain gyp1, stronger effect = lower value 1.01 | locus YOR080W, strain dia2, stronger effect = lower value 1 | locus YOR083W, strain WHI5, stronger effect = lower value 0.997 | locus YOR106W, strain vam3, stronger effect = lower value 0.982 | locus YOR136W, strain idh2, stronger effect = lower value 0.989 | locus YOR144C, strain elg1, stronger effect = lower value 0.991 | locus YOR184W, strain ser1, stronger effect = lower value 0.954 | locus YOR231W, strain MKK1, stronger effect = lower value 0.98 | locus YOR265W, strain rbl2, stronger effect = lower value 1.02 | locus YOR270C, strain vph1, stronger effect = lower value 1.11 | locus YOR290C, strain snf2, stronger effect = lower value 0.985 | locus YOR316C, strain cot1, stronger effect = lower value 0.984 | locus YPL051W, strain arl3, stronger effect = lower value 0.992 | locus YPL078C, strain atp4, stronger effect = lower value 0.995 | locus YPL106C, strain sse1, stronger effect = lower value 0.993 | locus YPL240C, strain hsp82, stronger effect = lower value 1.01 | locus YPL241C, strain CIN2, stronger effect = lower value 0.997 | locus YPL256C, strain CLN2, stronger effect = lower value 0.992 | locus YPR119W, strain clb2, stronger effect = lower value 1.01 | locus YPR141C, strain kar3, stronger effect = lower value 0.981 | locus YPR163C, strain tif3, stronger effect = lower value 0.989 | locus YPR167C, strain met16, stronger effect = lower value 1.01 | strain wtn01, stronger effect = lower value 0.974
